Mdm2-MdmX inh: disrupts the human Mdm2-MdmX interaction | 330,000 tested, 3% active | SaOS-2 split-luciferase Mdm2/MdmX complementation, luminescence | O15151+Q00987 | inhibition, % at 8 µM;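 active = inhibition of at least 50% at 8 µM in the primary screen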
CF NFkB block: cystic fibrosis NF-kB activation inhibition. AID 588850. inhibition, % at 5 µM. KKLEB NF-kB-GFP reporter, PAF-induced, GFP fluorescence overnight. 360,000 tested, 0.86% active;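 active = at least 50% inhibition at 5 µM, scaled per plate between neutral and stimulator controls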;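 also: PAF is a Pseudomonas aeruginosa culture filtrate used as stimulus; plate controls were PAF-stimulated DMSO wells for no effect and unstimulated DMSO wells for full effect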
Peg3 promoter: inhibitors of Peg3 promoter. HeLa PEG-Prom luciferase reporter, luminescence, overnight. inhibition, % at 20 µM. 360,000 tested, 1.7% active;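 active = inhibition of at least 50% at 20 µM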
HIF-2a block: HIF-2a inhibition | inhibition, % at 18.8 µM | 786-0 RCC cells HIF-2a reporter, luciferase luminescence, overnight | 360,000 tested, 0.72% active;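 active = inhibition of the luminescence signal of 40% or more relative to plate controls, in a single-dose primary screen at 18.75 µM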
ABHD5-PLIN5 inh: inhibitors of human ABHD5-perilipin-5 interaction; Q00G26+Q8WTS1; Split G. princeps luciferase complementation, luminescence, 4 h; inhibition, % at 4 µM; 360,000 tested, 0.78% active; AID 602281;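 active = inhibition above the mean inhibition across every tested compound plus 3 SD, cut at about 22% in these data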;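 also: 0% = DMSO only wells and the 100% control is not disclosed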
Target sequence (Q00G26 whole entry, looked up): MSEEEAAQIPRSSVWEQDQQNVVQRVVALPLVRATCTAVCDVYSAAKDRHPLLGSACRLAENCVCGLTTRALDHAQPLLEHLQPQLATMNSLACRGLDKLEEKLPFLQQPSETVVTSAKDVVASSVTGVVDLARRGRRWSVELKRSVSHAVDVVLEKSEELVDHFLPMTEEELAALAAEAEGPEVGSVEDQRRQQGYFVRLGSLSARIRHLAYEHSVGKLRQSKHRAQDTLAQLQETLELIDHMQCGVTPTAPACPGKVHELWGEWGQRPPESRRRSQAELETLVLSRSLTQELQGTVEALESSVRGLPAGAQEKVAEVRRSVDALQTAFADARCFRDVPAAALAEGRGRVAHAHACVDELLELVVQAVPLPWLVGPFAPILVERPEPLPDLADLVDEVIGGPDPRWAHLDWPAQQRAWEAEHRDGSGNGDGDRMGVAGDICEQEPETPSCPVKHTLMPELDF
Target sequence (Q8WTS1 whole entry, looked up): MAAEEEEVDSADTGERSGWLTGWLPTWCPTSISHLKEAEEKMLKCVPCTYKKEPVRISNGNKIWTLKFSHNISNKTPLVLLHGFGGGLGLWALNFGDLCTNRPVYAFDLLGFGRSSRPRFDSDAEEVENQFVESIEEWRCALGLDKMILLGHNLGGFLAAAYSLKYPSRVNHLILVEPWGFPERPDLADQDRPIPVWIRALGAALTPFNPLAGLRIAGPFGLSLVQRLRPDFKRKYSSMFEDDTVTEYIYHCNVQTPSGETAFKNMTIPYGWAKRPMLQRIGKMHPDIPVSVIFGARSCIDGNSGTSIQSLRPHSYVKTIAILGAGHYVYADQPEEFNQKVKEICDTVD
KKLEB cytotox: CF airway cell cytotoxicity counter-screen; activity change (cytotoxicity), % at 5 µM; AID 602141; KKLEB CF airway cells viability, ATPlite luminescence, overnight; stronger effect = lower value; cells stimulated with P. aeruginosa culture filtrate; 360,000 tested, 0.36% active;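 active = corrected activity change at or below -50% at 5 µM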
Mdm2 MdmX conf: confirmation of human Mdm2/MdmX interaction inhibitors; AID 489028; Mdm2-MdmX binding, luminescent assay; inhibition, % at 8 µM; shares compounds with Mdm2-MdmX inh; 10,000 tested, 55% active; in the data active = inhibition above about 40%
FLuc counter: counter-screen for Mdm2/MdmX inhibitors: full-length luciferase; shares compounds with Mdm2-MdmX inh; SaOS-2 full-length luciferase counterscreen, luminescence; inhibition, % at 8 µM; 6,200 tested, 77% active; AID 504607;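 active = mean inhibition at 8 µM reaching about 37%, which flags the compound as non-specific, limit read from the data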;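 also: p53-null SaOS-2 cells with luciferase driven by a doxycycline-inducible promoter; compound on cells about two nights before reading with doxycycline added after day one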
Numbers without * were called inactive; / = no result shown. An excerpt weighted towards active compounds, which were near 4.6% of everything screened.

SMILES	Mdm2-MdmX inh	CF NFkB block	Peg3 promoter	HIF-2a block	ABHD5-PLIN5 inh	KKLEB cytotox	Mdm2 MdmX conf	others
COc1cc2ccccc2nn1	13	7	-9	3	2	-11	/
COc1ccc(-c2nc3ccccn3c2NC2CCCCC2)cc1SC1CCCCC1	70*	34	48	-24	-2	-2	28
Cn1nc(-c2ccccc2)c(CO)c1Oc1cccc(C(F)(F)F)c1	-21	4	9	1	1	3	/
COc1cc(C2CC(=O)N(c3ccc(C)cc3)C(=O)C2)cc(OC)c1OC	54*	-5	29	11	-3	0	41*	FLuc counter=61*
CCCCCn1c(N)c(-c2nc3ccccc3s2)c2c([N+](=O)[O-])nn(CC)c(=O)c21	92*	59*	35	-11	3	-58*	-17
COc1ccc(NC(=O)COC(=O)c2ccc(OCc3ccccc3Cl)c(OC)c2)c(OC)c1	61*	61*	-8	-51	-4	-75*	16
COc1ccccc1N1CCN(Cc2ccc(O)c3ncccc23)CC1	77*	6	34	5	1	-14	67*	FLuc counter=21
Cc1cccc2c1-c1sc(C(=O)NCCCN3CCC(C)CC3)cc1CO2	57*	8	75*	-20	12	4	15
COc1ccccc1C(CNC(=O)c1oc2ccccc2c1C)N1CCCC1 (configuration not stated)	0	-11	-63	-49	3	-24	/
COc1cc(N(C(=O)Cc2cccs2)C(C(=O)NC2CCCCC2)c2ccc(C)cc2)ccc1-n1cnnn1 (configuration not stated)	84*	67*	3	17	-1	-56*	19
CCCS(=O)(=O)NC(=O)C1(C)CCCN(C(=O)c2c(F)ccc(C)c2F)C1 (configuration not stated)	/	-23	2	2	10	9	/
Cc1ccnc2c1ccc1cccnc12	84*	3	24	-30	-10	2	86*	FLuc counter=23
COc1ccc([C@@H]2[C@@H]3C(=O)N(C(C)(C)C)C(=O)[C@@H]3[C@]3(Cc4ccccc4)C(=O)N(c4ccc(OC)cc4)C(=O)N23)cc1	-1	-5	-11	10	1	9	/
Cc1ccc(N(CC(=O)Nc2cc(Cl)ccc2Oc2ccccc2)S(C)(=O)=O)c(C)c1	13	6	41	16	-11	8	/
Oc1ccc(CN2CCCc3ccccc32)c2cccnc12	79*	7	32	-19	8	-2	76*	FLuc counter=43*
O=C(CCN1CCN(c2ccccc2)CC1)N/N=C/c1ccccc1O	60*	-11	32	4	2	20	56*	FLuc counter=56*
CC[C@]12c3[nH]c4cc(-c5ccco5)ccc4c3CCN1C(=O)[C@@H](CC(=O)NCc1cccc(C(F)(F)F)c1)C[C@@H]2C(=O)N1CCN(C(=O)C2CC2)CC1	40	-1	16	-6	20	12	/
COc1ccc(NC(=O)CN(C)C(=O)c2ccc(S(=O)(=O)Nc3ccccc3C)cc2)cc1	8	23	13	8	-2	-26	/
OC(c1ccc(F)c(F)c1)c1nc(-c2ccoc2)cs1 (configuration not stated)	/	-42	-6	-33	20	22	/
COc1ccc(Nc2nnc(SCC(=O)NC(=O)Nc3ccc4c(c3)OCCO4)s2)cc1	62*	-13	-54	-119	2	6	-4
CCNC(=O)C1(C)CCN(C(=O)c2ccc(C)c(F)c2)C1 (configuration not stated)	/	-15	5	13	-6	-1	/
COc1ccc(-n2c(N)c(C(=O)Nc3c(C)n(C)n(-c4ccccc4)c3=O)c3nc4ccccc4nc32)cc1	33	14	36	10	-3	-23	/
COc1cc(/C=N/NC(=O)c2sc3nc(C)cc(C)c3c2N)ccc1O	73*	35	35	-29	7	-28	52*	FLuc counter=64*
O=C1C=C(N2CCOCC2)CO1	-4	-17	5	5	-2	4	/
O=C(CN1C(=O)C2CC=CCC2C1=O)Nc1ccc(Br)cc1 (configuration not stated)	16	5	3	-1	-1	8	/
